Shown are actives, neighbours in structure and some others; about 6.2% of the full set was active somewhere.
AHR activator – activates the human aryl hydrocarbon receptor | P35869 | AHR-responsive luciferase reporter cells, luminescence | activation, % at 5 µM | hit rate 2.5% among 320,000; in the data active = activation above about 47%;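 also: 0% = vehicle wells and 100% = reference agonist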
NR3A LBD binder – modulators (binders) of human NR3A ligand-binding domain; hit rate 2.5% among 340,000; NR3A LBD differential scanning fluorimetry, Tm shift; 0% = protein alone, 100% = glycine-bound protein; Tm shift relative to glycine control, % at 25 µM;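 active = melting temperature shift of at least 10% of the positive control shift, at one fixed dose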
Cardio protect – modulators protecting cardiomyocytes from myocardial damage; H9c2 cardiomyocytes, H2O2 injury protection, ATPLite, 2 h; protection from H2O2 cell death, % at 20 µM; hit rate 0.63% among 360,000; AID 588492;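 active = compounds giving at least 50% protection of heart cells from peroxide-induced death in the single-dose screen, raw or plate-pattern-corrected value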;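 also: 0% = DMSO wells with peroxide and 100% = DMSO wells without peroxide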
AI-2 QS modul – modulators of Vibrio harveyi AI-2 quorum sensing system | Vibrio harveyi JMH597 AI-2 luminescence/OD600 ratio, 9 h; active compounds read low; strain lacks LuxN and CqsS sensors; 0 = neutral-control median | activity change, % at 7.5 µM | AID 2094 | hit rate 0.4% among 300,000; in the data active = activity change below about -75%, passing the limit was not always enough; inconclusive = no clear call, values can overlap the other calls;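 also: luminescence divided by OD600 gain over 9 h not by final OD600 alone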
NTR1 ag – NTR1 (human) agonism | hit rate 0.17% among 330,000 | P30989 | NTR1-U2OS beta-arrestin-GFP spot imaging, agonist mode | activation, % at 20 µM;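 active = activation at or above 40% of the spot to cytoplasm intensity ratio, with at least 20 cells analyzed; inconclusive = wells under 20 cells, flagged as cytotoxic or low count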;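 also: 0% = DMSO without peptide and 100% = 100 nM NTR1 peptide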
Target sequence (P30989 whole entry, looked up): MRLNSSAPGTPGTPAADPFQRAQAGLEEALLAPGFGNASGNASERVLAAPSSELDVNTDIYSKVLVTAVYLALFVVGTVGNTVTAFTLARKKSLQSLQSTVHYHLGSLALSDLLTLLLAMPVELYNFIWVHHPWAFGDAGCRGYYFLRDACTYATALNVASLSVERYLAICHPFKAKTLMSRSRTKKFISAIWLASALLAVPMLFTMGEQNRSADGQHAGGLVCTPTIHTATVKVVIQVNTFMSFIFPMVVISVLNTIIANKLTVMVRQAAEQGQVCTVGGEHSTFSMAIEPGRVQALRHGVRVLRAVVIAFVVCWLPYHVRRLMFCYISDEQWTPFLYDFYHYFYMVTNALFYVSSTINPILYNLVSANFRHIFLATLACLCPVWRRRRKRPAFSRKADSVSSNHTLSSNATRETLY
SUMO Mot1 rescue – blocks SUMOylation pathway, rescuing yeast Mot1-301 growth. S. cerevisiae Mot1-301 growth rescue, ATP luminescence, 38.5C; percent above DMSO median, 100 means doubled. growth rescue, % at 18.8 µM. hit rate 1% among 320,000. AID 2716;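 active = every valid replicate shows activation above 250% relative to neutral control wells; inactive = the rest, any valid replicate at or below 250%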;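 also: OY570 slx delta 5 strain wells were the positive control but not used for scaling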
NTR1 ag conf – NTR1 (human) agonism, confirmed. shares compounds with NTR1 ag. AID 504550. activation, % at 20 µM. NTR1-U2OS beta-arrestin-GFP translocation imaging. hit rate 38% among 480;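 active = mean activation at 20 µM of at least 40%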;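 also: 0% = DMSO without peptide and 100% = 100 nM NTR1 peptide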
* hit, by the source's call; ? = inconclusive; / = no result shown.

SMILES	AHR activator	NR3A LBD binder	Cardio protect	AI-2 QS modul	NTR1 ag	SUMO Mot1 rescue	NTR1 ag conf
COc1ccc(C(=O)Nc2ccc(S(=O)(=O)NC(C)=O)cc2)cc1[N+](=O)[O-]	-0.7	-2.0	-4.3	11.9	-0.1	-10.6	/
CC(C)C(=O)N1CCN(c2ccc(NC(=O)c3ccc4c(c3)OCCO4)cc2Cl)CC1	-0.2	-2.0	19.7	1.6	90.1*	-14.1	84.7*
COc1ccccc1-c1cn[nH]c1-c1ccc(OCc2ccc(F)cc2)cc1O	3.6	7.3	-10.0	28.9	40.5*	-9.8	2.2
CCOc1ccc(S(=O)(=O)Nc2ccc(Cl)cn2)c(C)c1C	0.8	-9.4	-9.1	22.2	1.4	-36.2	/
Cc1cc(C)cc(OCC(O)CN2CCC(CN3C(=O)c4cccc5cccc(c45)C3=O)CC2)c1 (stereo not given)	0.2	-2.5	-18.3	11.9	47.7*	-47.7	57.8*
CCCCC(=O)NC(c1ccc(N(C)C)cc1)c1ccc2cccnc2c1O (stereo not given)	1.5	-1.2	30.6	/	1.3	12.6	/
O=C(/C=C/c1ccccc1F)c1cccc([N+](=O)[O-])c1	57.6*	18.8*	-18.5	5.1	41.6*	-39.1	61.3*
c1ccc(N(c2ccccc2)c2nc(N3CCCC3)nc(-n3ccnc3)n2)cc1	-2.2	2.2	-21.8	23.2	47.6*	-0.1	19.1
COc1cc(CNCCc2ccccc2)cc(Cl)c1OCc1ccccc1	0.6	-1.3	-31.1	10.8	61.2*	6.4	6.2
COCCNC(=O)Cn1nc(-c2ccc(C)cc2)c2ccccc2c1=O	3.2	-1.8	1.3	13.0	-1.2	8.0	/
Cc1ccccc1-n1nc(C(=O)c2cccs2)cc(-c2nc3ccccc3[nH]2)c1=N	27.8	0.6	-13.6	22.6	55.0*	7.8	1.7
COc1cc(/C=N/NS(=O)(=O)c2ccc(Br)cc2)ccc1O	3.8	0.8	-6.1	17.8	0.0	-6.7	/
COc1ccc(-n2nc(C(=O)c3cccs3)cc(-c3nc4ccccc4[nH]3)c2=N)cc1	10.5	-0.8	-1.1	16.3	76.5*	16.7	13.3
COc1ccc(CCn2c(=N)c(C(=O)NC3CCCC3)cc3c(=O)n4cccc(C)c4nc32)cc1	10.7	1.3	-12.8	28.8	50.3*	6.4	38.7
O=C(O)CSc1nnc(COc2cccc3ccccc23)o1	2.8	-0.1	0.4	-27.9	-0.6	-10.4	/
CCc1cccc(CC)c1-n1c(SCC(=O)N2CCc3ccccc3C2)nnc1-c1cccnc1	-0.9	-4.3	-2.7	6.9	44.6*	-1.7	64.5*
COc1cccc(OCC(O)CN2CCC(CN3C(=O)c4cccc5cccc(c45)C3=O)CC2)c1 (stereo not given)	0.8	-1.7	1.5	19.8	3.0	2.5	/
Oc1ccc(Br)cc1/C=N/NC(=S)NCCc1ccccc1	18.1	23.4*	31.8	12.6	60.5*	59.4	1.1
NS(=O)(=O)c1ccc(CCNC(=O)COC(=O)C2CCN(c3ccc(C(F)(F)F)cn3)CC2)cc1	-1.5	0.3	-8.5	-4.9	2.8	27.9	/
CCCCCCOc1ccc(NC(=O)CC2C(=O)N(CC)C(=S)N2Cc2ccco2)cc1 (stereo not given)	-2.0	16.3*	-15.1	-0.7	40.5*	3.3	10.2
CCCCOc1ccc2c(c1)C(=O)c1cc(O)ccc1-2	1.4	34.1*	-16.2	?	40.6*	83.0	9.2
Cc1ccsc1/C=N/n1c(-c2ccncc2)n[nH]c1=S	12.6	-7.7	1.4	22.1	-0.3	638.2	/
CCc1ccc(NC(=O)CCS(=O)(=O)c2ccc(Cl)cc2)cc1	1.8	-0.5	-10.4	28.4	0.3	-6.4	/
CCN1CCN(CCNC(=O)c2ccc(/C=C3/Sc4ccccc4N(Cc4cccc(Cl)c4)C3=O)cc2)CC1	2.7	-6.0	-25.9	-4.4	57.7*	-13.0	27.2
COc1cc(C(=O)N/N=C/c2ccc(OC(=O)c3ccccc3Cl)cc2)ccc1O	4.1	26.3*	51.5*	37.8	49.1*	0.9	9.1
SMILES	AHR activator	NR3A LBD binder	Cardio protect	AI-2 QS modul	NTR1 ag	SUMO Mot1 rescue	NTR1 ag conf
O=C(COc1cccc(F)c1)Nc1nc(-c2ccncc2)cs1	9.9	-8.6	-5.4	/	1.3	35.6	/
COc1ccc(Cl)cc1NC(=O)c1nnn(CC(=O)Nc2ccc(OC)c(OC)c2)c1N	1.5	-1.3	-0.6	15.9	0.3	7.2	/
O=C(Nc1ccc2ccccc2c1)c1ccc(Cl)cc1	-2.9	-4.3	-10.3	15.0	-0.1	-14.9	/
CCOc1ccc(/C=C/[N+](=O)[O-])c2ccccc12	-3.9	3.3	-16.2	17.8	80.5*	0.8	65.7*
COc1ccccc1/C=C\C=N\n1c(-c2ccc(Cl)cc2)n[nH]c1=S	16.8	-6.4	-10.6	18.2	48.6*	/	9.4
CCOC(=O)C1CCN(C(=O)c2cc(COc3ccc(OC)c4ccccc34)on2)CC1	18.2	-0.7	-3.7	19.3	2.8	-10.6	/
COc1cccc(NC(=O)CN(C)C(=O)Cn2[nH]c(=O)c3ccccc3c2=O)c1	3.6	-0.5	40.0	/	0.0	3.8	/
O=C(CSc1ccc2nnc(CCNC(=O)c3ccccc3)n2n1)NCCc1ccccc1	5.5	2.4	2.3	6.5	-2.3	-9.6	/
Cc1cc(Nc2ccccc2)n(-c2ccc(Br)cc2)n1	12.8	-6.6	-16.9	-13.9	-0.7	-4.8	/
Nc1ccc(C(=O)Nc2ccc(Nc3ccncc3)cc2)c([N+](=O)[O-])c1	/	/	10.5	/	/	/	/
O=C1c2cccc3cccc(c23)C(=O)N1CC1CCN(CC(O)COc2ccc3ccccc3c2)CC1 (stereo not given)	-1.9	-5.1	-17.3	7.5	41.2*	-38.8	58.6*
Cc1cc2nccc(-c3ccc(OCCCF)cc3)n2n1	15.8	-0.5	6.0	13.5	0.3	2.1	/
C[C@@H]1NS(=O)(=O)[C@H]2C[C@@H]3C=C[C@]2(O3)[C@H]1OC(=O)Nc1ccc(C(F)(F)F)cc1[N+](=O)[O-]	1.7	3.6	2.7	/	-1.8	-11.1	/
O=C(Nc1ncc(Cc2ccc(Cl)cc2Cl)s1)c1ccc([N+](=O)[O-])cc1	-0.3	-7.5	-0.8	-0.1	48.3*	-13.6	6.5
Cc1ccc(OCCN2CCN(c3nc(NCc4ccco4)c4ccccc4n3)CC2)cc1	-2.3	-18.4	-10.3	31.5	49.7*	0.1	32.0
Cc1ccc(OCC(=O)Nc2ccccc2C(=O)N2CCCC2)cc1	2.9	-1.1	-5.7	6.9	-0.2	6.4	/
CC(=O)c1ccccc1Oc1ncnc(N)c1[N+](=O)[O-]	5.2	2.2	-3.3	8.0	0.4	11.5	/
CCOC(=O)c1cnc2ccc(OCC)cc2c1N1CCN(c2ccccc2OC)CC1	38.5	3.9	0.1	13.8	34.7	-16.3	/
